The list is a sample of the results.
PostGolgi ctrl = growth of the yeast control strain, post-Golgi counter-screen | efflux-deficient yeast background strain, growth absorbance A615, 16 h | inhibition, % at 10 µM | hit rate 5% among 98,000 | AID 738
CYP2C19 inhib = blocks human cytochrome P450 2C19. P33261. inhibition, % at 5 µM. hit rate 21% among 96,000. CYP2C19 Supersomes, luciferin-H EGE luminescence, 30 min;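 active means CYP2C19 inhibition above a set limit at 5 µM in the primary screen, cut at about 50% in these data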
Target sequence (P33261 whole entry, looked up): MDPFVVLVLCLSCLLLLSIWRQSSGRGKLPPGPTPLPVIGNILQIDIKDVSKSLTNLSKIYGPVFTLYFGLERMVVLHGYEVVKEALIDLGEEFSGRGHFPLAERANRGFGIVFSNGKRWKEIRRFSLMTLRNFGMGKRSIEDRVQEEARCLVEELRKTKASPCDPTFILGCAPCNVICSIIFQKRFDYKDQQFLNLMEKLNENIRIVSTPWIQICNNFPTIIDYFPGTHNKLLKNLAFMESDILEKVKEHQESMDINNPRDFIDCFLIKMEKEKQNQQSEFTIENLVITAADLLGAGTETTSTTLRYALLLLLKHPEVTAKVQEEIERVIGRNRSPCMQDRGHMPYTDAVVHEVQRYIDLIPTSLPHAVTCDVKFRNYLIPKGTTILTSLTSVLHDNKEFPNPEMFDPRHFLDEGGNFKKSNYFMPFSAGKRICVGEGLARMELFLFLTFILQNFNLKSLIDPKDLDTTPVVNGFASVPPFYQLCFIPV
CYP2C19 act = cytochrome P450 2C19 (human) activation; P33261; recombinant CYP2C19, luciferin-H EGE luminescence; active compounds read high; 0 = fully inhibited enzyme, 1 = untreated enzyme; activation factor at 5 µM; 96,000 tested, under 10 active; AID 1025;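 active means activation factor of at least 2 at 5 µM in the primary screen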
PostGolgi yeast = growth inhibition of a yeast mutant, post-Golgi transport screen | post-Golgi transport phenotypic cell assay | inhibition, % at 10 µM | hit rate 0.9% among 98,000;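 further: yeast cells grown in 1536-well plates; yeast grown about 18 h at 30C before absorbance read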
CYP2C9 activ = increases human cytochrome P450 2C9 activity; P11712; recombinant CYP2C9, luciferin-H conversion, luminescence; active compounds read high; factor 1 = untreated enzyme, 0 = blocked; activation factor at 5 µM; hit rate 1.4% among 96,000;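 active means activation factor of 2 or more for CYP2C9 at a 5 µM dose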
CYP2C9 inh = inhibitors of human CYP2C9; CYP2C9 Supersomes, luciferin-H conversion, luminescence; AID 777; inhibition, % at 5 µM; P11712; hit rate 20% among 96,000;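 active means blocking of liver enzyme CYP2C9 beyond about 50% at 5 µM, limit read from the data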
Each line names hits and unclear results; the compound was inactive in the other large screens. Unless noted, no stated cut-off is given here; in the data, active means inhibition above about 30%; inactive means the rest.

COc1ccc(-n2c(Cc3cccn3C)nnc2SCC(=O)Nc2ccc3c(c2)OCO3)cc1	none
CN(C)c1nc(OCCNC(=O)COc2ccc(Cl)cc2Cl)nc(N(C)C)n1	none
CC(=O)Nc1sc2c(c1C(N)=O)CCCC2	none
Cc1cc2ncn(C(=O)N3CCOCC3)c2cc1C	none
Cc1cc(=O)[nH]c2c1c(C)nn2-c1ccccc1	none (no result: PostGolgi ctrl, PostGolgi yeast)
COC(=O)C1=C(C)NC2=C(C(=O)CCC2)C1c1cn(Cc2ccc(Br)cc2)nc1-c1ccccc1 (centres undefined)	CYP2C9 inh 86
O=C(CSc1nnnn1-c1ccccc1)N1CCCc2ccccc21	CYP2C19 inhib 80, CYP2C9 inh 58
CC(=O)Nc1cccc(-c2csc(Nc3cc(C)ccn3)n2)c1	PostGolgi ctrl 31
CC1=C(C(=O)OCc2ccc3c(c2)OCO3)C(c2ccc(Cl)cc2)NC(=O)N1 (centres undefined)	none (no result: PostGolgi ctrl, PostGolgi yeast)
O=C(NCC1COc2ccccc2O1)C1CCCN(S(=O)(=O)c2cnc[nH]2)C1 (centres undefined)	CYP2C19 inhib 90.0, CYP2C9 inh 50.2 (no result: PostGolgi ctrl, PostGolgi yeast)
CCCc1cc2c(c(NC(C)=O)n1)c(=O)oc1ccccc12	none (no result: CYP2C19 inhib, CYP2C19 act, CYP2C9 activ, CYP2C9 inh)
CCC(C)(C)n1nnnc1C(c1ccc(O)c(OC)c1)N1CCN(c2nc3ccccc3s2)CC1 (centres undefined)	CYP2C9 inh 77
Cc1c(C(=O)OCC(=O)N2CC(=O)Nc3ccccc32)oc2ccccc12	none
COC(=O)c1ccccc1NC(=O)c1cc(OC)cc(OC)c1	none
O=C1CC(C(=O)Nc2ccc(Br)cc2)C2(CCCC2)O1 (centres undefined)	CYP2C19 inhib 97, CYP2C9 inh 61
Cc1noc(C)c1COc1ccc(C(=O)OCC(=O)N2CC(=O)Nc3ccccc32)cc1	none
CC(C)Cn1c(N)c(C(=O)COC(=O)CC23CC4CC(CC(C4)C2)C3)c(=O)n(C)c1=O	CYP2C19 inhib 63, CYP2C9 inh 85
CCOC(=O)c1cnc(SC)nc1Oc1cccc(NS(=O)(=O)c2ccccc2)c1	CYP2C9 inh 82.4
CN(c1cccc(NC(=O)CN(c2ccc(C34CC5CC(CC(C5)C3)C4)cc2)S(C)(=O)=O)c1)S(C)(=O)=O	CYP2C9 inh 54
C=CCNC(NC(=O)c1ccccc1)(C(=O)OCC)C(F)(F)F (centres undefined)	CYP2C19 inhib 64
COc1ccc(OC)c(NC(=S)N2CCN(C/C=C/c3ccccc3)CC2)c1	none
Cn1c(=O)[nH]c(=O)c2[nH]c(CN3CCN(C(=O)c4ccco4)CC3)nc21	none
CCCOC(=O)Nc1cc(OC)c(Cl)cc1OC	CYP2C19 inhib 89
COc1ccc(OC)c(S(=O)(=O)Nc2cc(OC)c(Cl)cc2OC)c1	CYP2C19 inhib 57, CYP2C9 inh 56
CCOC(=O)N1CCC(N2C(=O)c3ccccc3C2Nc2cc(C(=O)OC)cc(C(=O)OC)c2)CC1 (centres undefined)	CYP2C19 inhib 73, CYP2C9 inh 66
O=C(Nc1ccc(S(=O)(=O)N2CCOCC2)cc1)c1ccc(Br)o1	none
O=C1CNC(=O)/C1=C\N1CCN(C(c2ccccc2)c2ccccc2)CC1	none
COc1cccc(N2CCN(C(=O)c3ccc(=O)oc3)CC2C)c1 (centres undefined)	none
CCCC(=O)c1cc2c(cc1NC(=O)c1cccs1)OCCO2	none
Cc1ccc2cc(C#N)c(SCC(=O)Nc3ccc4sc(C)nc4c3)nc2c1	none
CCCn1nc(C(=O)NCC(C)(C)N2CCOCC2)c2ccccc2c1=O	none
CCn1nnnc1SCC(=O)Nc1sc(C)c(C)c1C#N	CYP2C9 inh 79
CC(C)(C)NC(=O)CSc1nc(-c2ccccc2)c(-c2ccccc2)[nH]1	none
CN(CCO)C(=O)CCC(=O)Nc1ccc(S(N)(=O)=O)cc1	none
Nc1ccccc1OCCOCCOc1ccccc1N	none
COC(=O)C1Cc2c([nH]c3ccccc23)CN1 (centres undefined)	CYP2C19 inhib 71
CCN(CC)S(=O)(=O)c1ccc(Cl)c(C(=O)NCc2ccccc2Cl)c1	none
CC1=C(C#N)C(NC(=O)C2CC2)(C(F)(F)F)C(=O)N1 (centres undefined)	none
C=CCn1c(SCc2nc3c(c(=O)[nH]c(=O)n3CCCC)n2CCC)nnc1-c1ccccc1	CYP2C9 inh 83.8
COc1cc(NC(=O)c2ccc(S(=O)(=O)N(C)C)cc2)cc(OC)c1OC	none
Cc1ccnc(NS(=O)(=O)c2cccs2)c1	none
COc1cc(-c2nc(S(=O)(=O)c3ccc(Cl)cc3)c(N3CCOCC3)o2)cc(OC)c1OC	CYP2C9 inh 62
Cc1cc(C)cc(NC(=O)CN(C)S(=O)(=O)c2cnc[nH]2)c1	none (no result: CYP2C19 inhib, CYP2C19 act, CYP2C9 activ, CYP2C9 inh)
CCc1nnc(NC(=O)c2cc(-c3ccccc3)nn2-c2ccccc2)s1	none
Cc1csc(SCCN2C(=O)c3ccccc3C2=O)n1	CYP2C19 inhib 81.8, CYP2C9 inh 71.3
Cc1onc(-c2ccccc2Cl)c1C(=O)Nc1ccc(CN2CCCC2)cc1	none
CCCCC1=NN2C(=N)CC(=O)N=C2S1	none

Compound activity: PubChem, several laboratories
